# Reference: PubChem BioAssay (NCI)
# The panel holds about 83,000 compounds, 20% with a hit somewhere; the sample as a whole holds those more often.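 The endpoint reported here, percent growth, reads 100 for growth as untreated, 0 for no net growth and -100 for all cells dead.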 Unmarked numbers belong to inactive results. Active and inactive are the calls of the source. Rule for the calls: active = growth percent below 10; inactive = the rest.
# How the values were obtained:
# Assay in all cases: NCI-60 one-dose screen, 48 h (100 = growth as untreated, 0 = no growth, -100 = all killed)
# Conditions in all cases: 10 µM unless noted
# DU-145 prostate = system: DU-145 prostate
# K-562 leukemia = system: K-562 leukemia
# MALME-3M melanoma = system: MALME-3M melanoma
# MDA-MB-231 breast = system: MDA-MB-231 breast
# RXF 393 renal = system: RXF 393 renal
# SF-268 CNS = system: SF-268 CNS
# SF-295 CNS = system: SF-295 CNS
# SF-539 CNS = system: SF-539 CNS
# UACC-257 melanoma = system: UACC-257 melanoma
# M14 melanoma = system: M14 melanoma
SMILES,growth (DU-145 prostate),growth (K-562 leukemia),growth (MALME-3M melanoma),growth (MDA-MB-231 breast),growth (RXF 393 renal),growth (SF-268 CNS),growth (SF-295 CNS),growth (SF-539 CNS),growth (UACC-257 melanoma),growth (M14 melanoma)
O=C1C(Nc2ccc(Br)cc2)=C(I)C(=O)c2ncccc21,20.5%,5.98% (active),-6.23% (active),6.88% (active),45.8%,46.2%,86.6%,15.3%,49.3%,10.4%
CC(=O)c1ccc(Nc2nccc(-c3ccc(Cl)cc3)n2)cc1,102%,83.9%,101%,101%,103%,93%,101%,92.3%,106%,101%
Cc1nc2ccccc2c(/C=C/c2ccc(Cl)cc2)c1C(=O)/C=C/c1ccccc1,9.75% (active),6.19% (active),-20.4% (active),9.11% (active),-41.8% (active),51.3%,10.7%,-48.8% (active),-3.79% (active),-0.144% (active)
CCN1C(=O)N(CC)C2C1NN=c1s/c(=C3\C(=O)N(C)c4ccccc43)c(=O)n12 (stereo not given),11.9%,9.16% (active),40.8%,33.9%,-14.1% (active),70.5%,7.04% (active),-24.7% (active),94.6%,43.1%
CC(=O)Oc1ccccc1C(=O)N(Cc1ccc2c(Cl)cc(Cl)c(O)c2n1)c1ccccc1,50.1%,22.5%,69.3%,68.8%,60.7%,39.8%,33.2%,59%,78.6%,51%
Cc1ccc(Nc2oc(-c3ccccc3)nc2[P+](c2ccccc2)(c2ccccc2)c2ccccc2)cc1,-19.4% (active),0.645% (active),-61.6% (active),-83.5% (active),-69.1% (active),10.6%,-85.5% (active),-60.7% (active),-42.5% (active),-76.2% (active)
COC(=O)c1nc(-c2ccccc2)oc1S(=O)(=O)N1CCN(c2ccc(OC)cc2)CC1,86.5%,20.4%,77.4%,75.7%,84.9%,93.8%,103%,94.1%,83.4%,54.2%
COc1cc(/C=C2\C(=O)N(CCOc3cc(O)c4c(=O)cc(-c5ccccc5)oc4c3)c3ccccc32)cc(OC)c1O,94%,22.6%,77.6%,64.2%,85.9%,70.6%,86.6%,69.9%,104%,28.1%
CN1CCN(CCCNC(=O)c2c3c(n4ccccc24)C(=O)c2ncccc2C3=O)CC1,17.8%,-1.31% (active),-91.2% (active),0.342% (active),21.1%,9.37% (active),28.4%,-4.38% (active),-55.8% (active),-53.9% (active)
CCCN1C2CCC1/C(=C\c1ccc(OC)cc1)C(=O)/C2=C/c1ccc(OC)cc1,90%,35.6%,57.5%,74.9%,92.4%,83.9%,76.7%,105%,44.4%,62.1%
CCN1C(=O)N(CC)C2C1NN=c1s/c(=C\c3ccccc3)c(=O)n12 (stereo not given),5.47% (active),8.79% (active),41.1%,2.86% (active),32%,54.8%,5.04% (active),-12.5% (active),45.8%,8.9% (active)
COc1cccc(CNc2nnc(C)c(C)n2)c1O,108%,102%,108%,96.3%,123%,100%,97%,99.7%,95%,101%
COC(=O)[C@@H](Cc1c[nH]c2ccccc12)NC[C@@H](O)CN1C(=O)/C(=C\c2cc(OC)c(OC)c(OC)c2)c2ccccc21,75.1%,36%,84.8%,82.5%,72%,70.6%,69.4%,93.3%,62.2%,64.6%
C#C[C@]1(O)CC[C@H]2[C@@H]3CC=C4c5sc(-c6cccc(C)c6)nc5CC[C@]4(C)[C@H]3CC[C@@]21C,78.5%,0.702% (active),83%,59.8%,11.7%,60.8%,58.5%,15.9%,58.5%,58.7%
CC1=NC(=S)NC(c2ccccc2)/C1=C1/CC(c2ccccc2O)NN1 (stereo not given),101%,99.4%,97.9%,94.8%,103%,93.3%,100%,93.4%,107%,97.3%
CCNc1nc(-c2ccc(Cl)c(OC)c2)c(-c2ccnc(NCCNS(=O)(=O)c3ccc(Cl)cc3)n2)s1,44.3%,18.3%,46.2%,0.973% (active),18.9%,37%,17.2%,38.3%,50.4%,29.7%
O=C(O)CCCN1C(=O)CSC1=S,107%,103%,102%,107%,107%,93.9%,106%,102%,95.9%,93.3%
CCOC(=O)c1ccc2c(c1)c1c(C)c3cnccc3c(C)c1n2C,-17% (active),0.0057% (active),-91.3% (active),-55.9% (active),-83% (active),-15.9% (active),-24.3% (active),-95.8% (active),-42.2% (active),-88.3% (active)
C1=C2CCCC3=Cc4ccccc4OC23Oc2ccccc21,28.1%,15.3%,56.8%,43.5%,9.77% (active),31.6%,11.3%,7.81% (active),40.1%,19.2%
Nc1ncc(-c2ccc3ncnc(N4CCc5cc(F)c(Cl)cc54)c3c2)cc1C=O,10.1%,35.5%,-15.5% (active),26.4%,-35% (active),18.1%,6.94% (active),12.1%,24.6%,19%
O=C(OCC(O)(CO)C(=O)NC12CC3CC(CC(C3)C1)C2)c1ccc(Cl)cc1 (stereo not given),108%,91.4%,103%,101%,101%,99.7%,93.1%,107%,99.2%,98.7%
CCOC(=O)/C(=C\c1ccccc1Cl)P(=O)(OCC)OCC,36%,28.6%,71.2%,71%,42.8%,63.2%,96.7%,48.2%,61.9%,56.6%
COc1ccc(Cn2cc3c(c2)-c2oncc2CC3)cc1,176%,20.6%,83.2%,70.5%,75.8%,136%,58.6%,48%,85.9%,29.2%
COc1cc2c(cc1-c1c(C)noc1C)ncc1nc(C3CCOCC3)n(C3CCC(OC(F)F)CC3)c12 (stereo not given),73.2%,47.6%,44.1%,36.2%,59%,64.9%,53.5%,56.6%,47.7%,54.6%
C#CCOC(=O)C(N)CSSCC(N)C(=O)O (stereo not given),119%,108%,95.6%,105%,114%,100%,103%,90.8%,104%,100%
CCOC(=O)c1c(NC(=S)Nc2ccc([N+](=O)[O-])cc2)sc2c1CCCCC2,89.8%,81.1%,72.7%,79.7%,85.6%,89%,87.2%,92%,70.4%,93.7%
O=[N+]([O-])c1ccc(Oc2cccc3c(Oc4ccc([N+](=O)[O-])cc4[N+](=O)[O-])cccc23)c([N+](=O)[O-])c1,107%,95.1%,105%,63.7%,96.4%,85%,99.9%,96.3%,91.6%,93.3%
